Experimental findings from PubChem BioAssay AID1259343 (VanderVen Lab, College of Veterinary Medicine, Cornell …, 2017) are described below.

Each structure is given as a SMILES string. Among all 6,200 compounds or so, about 2,900 (47%) were called active. So high a share suggests a set chosen from earlier hits. Some of the results follow. A number with no mark means an inactive call. Cut-off read from the data, not from the text of the source: active = inhibition above about 50%; inactive = the rest.

The nature of this test: Mycobacterium tuberculosis growth inhibition, primary screen (AID 1259343). The following applies: inhibition: at 10 µM, stronger effect = higher value; outcome: 10 uM.
`NC(=S)NN=Cc1ccc(C2C=CCC2)s1` (stereo not given): the inhibition was 84.9% (active). As to `CN(Cc1ccccc1C(F)(F)F)c1ncc(C(N)=O)cc1Cl`, the inhibition is 39.2%. As for `c1coc(-c2nnc(SCc3nnc(-c4cccs4)o3)o2)c1`, the inhibition was -25.9%. In the case of `CCc1c(C)nc(-n2nc(C)cc2NC(=O)c2cc(OC)cc(OC)c2)[nH]c1=O`, the inhibition is 101% (active).

`CC(NC(=O)c1cc(Cl)ccc1NS(C)(=O)=O)c1ccc2c(c1)OCO2` (stereo not given): the inhibition is 7.73%. Consider `Nc1ccc(C(=O)Oc2ccccc2)c(O)c1`, for which the inhibition was 98.9% (active). Regarding `CC(C)OC(=O)c1ccc(NC(=O)CCCC(=O)O)cc1`, the inhibition was 50.8% (active).

`NC(=S)NN=Cc1ccc(-c2ccc(SC(F)F)cc2)o1`: the inhibition was 103% (active).

Regarding `Cc1nc2cc(NC(=O)C(C)Oc3ccc(Cl)cc3)ccc2o1` (stereo not given), the inhibition was -4.42%.

Turning to `Cc1c(C(=O)NCc2ccccc2C(F)(F)F)sc(=O)n1Cc1ccccc1F`, the inhibition is 21%. Regarding `O=C(CN1C(=O)CC2(CCCC2)C1=O)c1ccc(Cl)s1`, the inhibition is -28.2%. `O=C1C(=Cc2cc(Br)cs2)COc2ccccc21`: the inhibition is 63.5% (active).

For `CCOc1cc(C)ccc1NC(=O)CN1Cc2ccccc2C1`, the inhibition was 14.2%. With `Cc1c(C2CCN(CCc3ccccc3)CC2)noc1-c1ccc(Cl)cc1`, the inhibition was 88.1% (active).

On to `NC1=NC(=O)C(CC(=O)Nc2ccc(SC(F)(F)C(F)(F)C(F)(F)F)cc2)S1` (stereo not given), for which the inhibition is 35.5%. As to `Nc1c2ccccc2nc2ccccc12` (tested in a mixture with another compound), the inhibition is 90.3% (active). As for `O=C(O)CC[N+](=O)[O-]`, the inhibition was 98.6% (active). `Clc1ccc(-c2csc(-c3cnccn3)n2)s1`: the inhibition is 17.5%. Consider `O=C(NNc1ccccc1)C(O)C(O)C(=O)NNc1ccccc1` (stereo not given), for which the inhibition was 83.3% (active).

For `Cc1ccc(S(=O)(=O)NC(c2cccs2)C2CC2)cc1C` (stereo not given), the inhibition is 37.1%.

As to `C=CCn1c(SCc2c(C)noc2C)nc2sc(C)c(C)c2c1=O`, the inhibition is 30.8%. On to `c1ccc(-n2nnc3c(SCc4cccnc4)ncnc32)cc1`, for which the inhibition was 61.4% (active). As for `COc1cccc(CN(C)Cc2nc(-c3cccs3)no2)c1`, the figure is 54.7% (active); as for `Cc1cc(=O)[nH]c(-n2nc(C3CC3)cc2NC(=O)c2ccco2)n1`, -24.5%; as for `Cc1ccc(C)c2c3c([nH]c12)-c1nonc1CC3`, 34.5%. For `FC(F)(F)c1ccc(-c2nc(CSc3nc4cc(Cl)ccc4o3)cs2)cc1` the value was 87.2% (active). For `O=C(NCc1ccncc1)c1ccc(-c2ccc(C3CCCCC3)cc2)s1` the value was 8.46%. As to `CCc1c(C)nc(-n2nc(C)cc2NC(=O)c2ccccc2)[nH]c1=O`, the inhibition was -16.5%.

For `Cc1nc2scc(-c3cccs3)c2c(=O)n1-n1cccc1`, the inhibition was 87.8% (active). Turning to `COc1cccc(-c2cnnc(NCCc3ccccc3F)n2)c1`, the inhibition was 19.2%. In the case of `Cn1nnc2c(Nc3ccc(Oc4ccccc4)cc3)ncnc21`, the inhibition was 53.9% (active).

Take `CCCc1cc(=O)[nH]c(-n2nc(C)cc2NC(=O)c2cccs2)n1`: the inhibition is 100% (active). For the molecule `Cc1sc2nc(CSC3=NCCS3)[nH]c(=O)c2c1C`, the inhibition is 49%.

With `Cc1ccc(CC(=O)Nc2ccccc2OC2CCCC2)s1`, the inhibition was 10.8%. Regarding `c1ccc(Sc2c(-c3ccccc3)nc3ncccn23)cc1`, the inhibition entry is “inactive”. As to `Cc1cnc(NC(=O)c2ccc(N(C)C3CCCCC3)cc2)s1`, the inhibition is 45.9%. On to `CC1SC(=S)NN1c1ccccc1` (stereo not given), for which the inhibition is 92.6% (active). Take `COc1ccc(Oc2ccc(C(=O)NCCN3CCNC3=O)cc2)cc1`: the inhibition is 73.9% (active). For `O=C(CCC1CCN(C(=O)CCc2ccccc2)CC1)Nc1ccc2c(c1)OCCO2` the value was 0.33%; for `CSc1cccc(NC(=O)Cc2csc(N3CCCC3=O)n2)c1`, 70.3% (active). Consider `O=C(O)CCc1nnc(SCc2cccc(Cl)c2)[nH]c1=O`, for which the inhibition was 34.4%.

For the molecule `Cc1ccc(S(=O)(=O)c2nnc(-c3ccccc3)s2)cc1`, the inhibition was 58.3% (active). As for `Brc1ccc(CSc2nnc(-c3ccc4c(c3)OCO4)o2)cc1`, the inhibition is 59.2% (active).

`O=C1CCC2(CCCO2)CCN1Cc1ccc(C(F)(F)F)nc1` (stereo not given): the inhibition was -2.37%.

As to `COc1ccc(C=CC(=O)c2ccc3ccccc3c2)cc1`, the inhibition is 60.1% (active). In the case of `OC(c1ccc(Cl)c(F)c1)c1ncc(-c2cccc(F)c2)[nH]1` (stereo not given), the inhibition was 36.1%. For `O=C1OCC(CO)(CO)N=C1NNc1ccc(Cl)cc1` the value was 81.8% (active); for `FC(F)(F)c1ccc(C2C=C(c3cccs3)Nc3nnnn32)cc1` (stereo not given), 87.3% (active); for `NC(=O)c1csc(C(=O)NC2CC2c2cccc(Cl)c2)c1` (stereo not given), 27.2%.

For the molecule `O=C1NC(=S)SC1=Cc1cc(O)c(O)c(Cl)c1`, the inhibition was 88.3% (active). For `O=C(c1cc(COc2cccc(C(F)(F)F)c2)on1)N1CCCN(c2ncccn2)CC1` the value was “inactive”; for `CN(CC1Cc2ccccc2O1)C(=O)c1cc(COc2ccc3ncccc3c2)on1` (stereo not given), 35.5%; for `Cc1ccc(Sc2ccccc2N2CCNCC2)c(C)c1`, 83.7% (active). Regarding `Cc1ccc(-c2cc(C(=O)N(CCN(C)C)Cc3ccccc3)n(-c3ccccc3)n2)cc1C`, the inhibition is 27.2%. Consider `O=C(OCC(=O)N(C1CCCCC1)C1CCCCC1)c1ccc([N+](=O)[O-])o1`, for which the inhibition is -1.53%. In the case of `NC(N)=NN=CC(Cl)=Cc1ccccc1`, the inhibition is 85.8% (active). Turning to `CCOc1ccc(NC(=O)CCSc2nnc(C)s2)cc1`, the inhibition is 91.3% (active). Take `CN(C)CCNc1cc(-c2ccccc2)nc2c(-c3ccccc3)cnn12`: the inhibition is 70.7% (active). For `CC1(C)CC(C=Cc2cccs2)=Nc2ccccc2S1`, the inhibition was -37.6%. `CCc1ccc(CN(C)C(=O)NCCC2CCCC2)cc1`: the inhibition is 99.2% (active). On to `Brc1cccc(N2CCC(CNc3ncccn3)C2)c1` (stereo not given), for which the inhibition was 90.2% (active).

Turning to `Cc1cccc(C(=O)Nc2cc(-c3cccs3)nn2-c2nc(C(C)C)cc(=O)[nH]2)c1`, the inhibition is -9.66%. For `CCOC(=O)Cn1c(=NC(=O)c2cc(C)no2)sc2cc(Cl)ccc21`, the inhibition is -4.33%. As to `COc1cc(NC(=O)c2ccc(CN3CC=CC3)cc2)cc(OC)c1`, the inhibition was 36.1%. `O=c1cccnn1CCNS(=O)(=O)c1ccc(Cl)s1`: the inhibition is 99.9% (active). Regarding `Cc1ccccc1N=C1NN=C(c2ccccc2F)CS1`, the inhibition is 68.3% (active). With `C=CCn1c(SCCC#N)nc2sc3c(c2c1=O)CCCC3`, the inhibition is 80.7% (active).

Consider `COc1ccccc1-c1cc(=O)c2cccc(OC)c2o1`, for which the inhibition is -0.59%. Take `CCOc1ccc(OCCCCOc2ccccc2C(C)=O)cc1`: the inhibition was 98% (active).

For the molecule `Nc1c([N+](=O)[O-])ccc2c1=[N+]([O-])C1(CCCCC1)[N+]=2[O-]`, the inhibition was 101% (active). On to `N#Cc1ncn(CC(=O)Nc2ccc(OC(F)F)c(Cl)c2)n1`, for which the inhibition is 73.2% (active). Take `CCc1ccc(Nc2ccc([N+](=O)[O-])c3nonc23)cc1`: the inhibition is 85.6% (active). Regarding `O=C1C=C(O)c2ccccc2C1=O`, the inhibition was 53.8% (active). As for `Cc1ccc(-c2n[nH]c(=S)c3ccccc23)cc1`, the figure is 32.5%; as for `CS(=O)(=O)c1nc(-c2ccc(F)cc2)cc(C(F)(F)F)n1`, 101% (active). With `CCOC(=O)c1c(N)sc(C(N)=O)c1C`, the inhibition was 84.7% (active). As for `COCc1cc(C(=O)N2Cc3ccccc3N(C)CC2C)no1` (stereo not given), the figure is -8.57%.

In the case of `CCC(C)NC(=O)c1cnc(N2CCN(c3ccccc3[N+](=O)[O-])CC2)nc1OC` (stereo not given), the inhibition was 2.36%. As for `Cc1cc(=O)[nH]c(Nc2nc(C)c3cc(C)c(C)cc3n2)n1`, the inhibition was -34.5%.

For `CN=c1scc(-c2ccc(OC(F)F)cc2)n1N=Cc1cccc(O)c1O`, the inhibition was 98.9% (active). For `O=S(=O)(Nc1ccc(F)cc1)c1cc(Br)ccc1Br` the value was 33.5%; for `COc1cccc(Cn2c(=O)c(C(=O)N3CCCC3)nn(-c3cc(C)cc(C)c3)c2=O)c1`, 3.71%; for `Cc1ccc(C(C)NC(=O)CN(C(=O)Cn2cnc(C)c2C)C(C)c2ccc(C)c(C)c2)cc1C` (stereo not given), 37.8%.

Consider `CCC(Cc1c(I)cc(I)c(N)c1I)C(=O)O` (stereo not given), for which the inhibition was 84.2% (active).

`Cc1sc2nc(-c3ccco3)oc(=O)c2c1C`: the inhibition was -5.77%. For `OC(c1cccc(F)c1)c1ncc(-c2ccc(Oc3ccccc3)cc2)[nH]1` (stereo not given) the value was 89.6% (active); for `O=C(Nc1ccc(N2CCCCC2)cc1)c1ccc(Cl)s1`, 94% (active). `Cc1c(C#N)c2nc3ccccc3n2c(=O)/c1=C/Nc1ccc(F)cc1`: the inhibition is -33.8%.

For `CCC1CCc2sc(C(=O)N=c3sccn3C)cc2C1` (stereo not given), the inhibition is 37.3%. For `CC(C)(C)C(=O)COC(=O)CNC(=O)c1ccccc1` the value was 93.8% (active); for `CCc1cc(=O)[nH]c(-n2nc(C)cc2NC(=O)c2ccccc2)n1`, 102% (active); for `Cc1cc(=O)[nH]c(-n2nc(C3CC3)cc2NC(=O)c2ccc(C(F)(F)F)cc2)n1`, 99.9% (active). As for `CCCCOC(=O)c1ccc(N/C=C(\C#N)c2nc(C3CC3)cs2)cc1`, the inhibition is 79.1% (active). Turning to `Oc1ccccc1C1CC(c2ccc3c(c2)OCO3)=NC(c2cccc(F)c2)N1` (stereo not given), the inhibition is -19.4%. Turning to `O=C(Nc1ccc(-c2ccco2)cc1)C1CCCN(C(=O)CCc2cccs2)C1` (stereo not given), the inhibition result was “inactive”. For `COc1cncc(-c2ccc(NC(C)=O)cc2)c1` the value was 85% (active); for `CCCC1=NN(C(C)=O)C(C(=O)NCCCN2CCCCC2C)O1` (stereo not given), -9.23%; for `O=[N+]([O-])c1ccc(N2CCCCC2)cc1`, 48.6%. As for `CC(C)Cc1noc(-c2ccc(-c3ccc4c(c3)OCCO4)nc2)n1`, the figure is 3.86%.

For `N#CC1CCN(C(=O)Nc2ccc(OCC3CCCCC3)cc2)CC1`, the inhibition was 40%.
